# Data as given in PubChem BioAssay.
# The source made the active and inactive calls. Unless noted, how the calls were made is not given here.
# Columns and labels:
# [1] = A549 cell viability effects, profiling panel, calcein-AM fluorescence, 48 h, basal (AID 1162); settings: higher = more signal; further: test concentration not given here
# [2] = adipocyte viability effects, profiling panel, cell-based, 3T3-L1 adipocytes, calcein-AM fluorescence, 48 h, basal (AID 1163); settings: 3T3-L1 adipocytes viability, higher = more signal; further: test concentration not given here
# [3] = HepG2 cell viability effects, profiling panel, calcein-AM fluorescence, 48 h, basal (AID 1164); settings: higher = more signal; further: test concentration not given here
# [4] = MM1S cell viability effects, profiling panel, calcein-AM fluorescence, 48 h, basal (AID 1165); settings: higher = more signal;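 further: viability of MM1S multiple myeloma cells under basal unstimulated conditions; test concentration not given here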
# [5] = basal RPMI8226 viability, no added stimulus, profiling panel, cell-based, calcein-AM fluorescence, 48 h, PK04 Diversity Set (AID 1166); settings: RPMI8226 myeloma viability, higher = more signal;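 further: cells grown under basal conditions without added stimulus; test concentration not given here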
# [6] = basal HepG2 mitochondrial membrane potential changes, profiling panel, cell-based, JC-1 fluorescence, 24 h, 100 nL compound (AID 1167); settings: higher = more signal; further: test concentration not given here
# [7] = basal 3T3-L1 adipocyte mitochondrial potential changes, profiling panel, cell-based, JC-1 fluorescence, 3T3-L1 adipocytes, 24 h, 100 nL compound (AID 1168); settings: JC-1 mitochondrial fluorescence, higher = more signal, called active from +8 up or from −8 down; further: test concentration not given here
# [8] = basal RPMI8226 mitochondrial membrane potential changes, profiling panel, cell-based, JC-1 fluorescence, 24 h, 100 nL compound (AID 1169); settings: RPMI8226 myeloma, JC-1 mitochondrial potential fluorescence, higher = more signal; further: test concentration not given here
# [9] = basal MM1S mitochondrial membrane potential changes, profiling panel, cell-based, JC-1 fluorescence, 24 h, 100 nL compound (AID 1170); settings: higher = more signal; further: test concentration not given here
# [10] = A549 lung cancer cell viability effects, profiling panel, resazurin fluorescence, 24 h, PK04 Diversity Set (AID 1171); settings: higher = more signal, called active from +8 up or from −8 down; further: test concentration not given here
# [11] = HepG2 liver cancer cell viability effects, profiling panel, resazurin fluorescence, 24 h, PK04 Diversity Set (AID 1172); settings: higher = more signal; further: test concentration not given here
# [12] = basal S. cerevisiae growth modulation, no modifier, primary screen, OD600, strain BY4716, 24 h, basal condition (AID 1173); settings: OD600, 24 h, higher = more signal, called active from +8 up or from −8 down
# [13] = MM1S myeloma cell viability, profiling panel, resazurin fluorescence, basal, 24 h, PK04 Diversity Set (AID 1174); settings: higher = more signal, called active from +8 up or from −8 down;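 further: MM1S multiple myeloma cell line; test concentration not given here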
# [14] = target: Dihydroorotate dehydrogenase (quinone), mitochondrial (Plasmodium falciparum (isolate 3D7)) (UniProt Q08210); experiment: PfDHODH enzyme inhibitors, primary screen, biochemical, C-terminal His tag, absorbance 600 nm (AID 1175); settings: DCIP absorbance 600 nm, higher = more signal, called active from +8 up or from −8 down;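 further: recombinant parasite enzyme with a five histidine tag at its C terminus; test concentration not given here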
# Dihydroorotate dehydrogenase (quinone), mitochondrial (Plasmodium falciparum (isolate 3D7)), sequence (Q08210 whole entry, looked up): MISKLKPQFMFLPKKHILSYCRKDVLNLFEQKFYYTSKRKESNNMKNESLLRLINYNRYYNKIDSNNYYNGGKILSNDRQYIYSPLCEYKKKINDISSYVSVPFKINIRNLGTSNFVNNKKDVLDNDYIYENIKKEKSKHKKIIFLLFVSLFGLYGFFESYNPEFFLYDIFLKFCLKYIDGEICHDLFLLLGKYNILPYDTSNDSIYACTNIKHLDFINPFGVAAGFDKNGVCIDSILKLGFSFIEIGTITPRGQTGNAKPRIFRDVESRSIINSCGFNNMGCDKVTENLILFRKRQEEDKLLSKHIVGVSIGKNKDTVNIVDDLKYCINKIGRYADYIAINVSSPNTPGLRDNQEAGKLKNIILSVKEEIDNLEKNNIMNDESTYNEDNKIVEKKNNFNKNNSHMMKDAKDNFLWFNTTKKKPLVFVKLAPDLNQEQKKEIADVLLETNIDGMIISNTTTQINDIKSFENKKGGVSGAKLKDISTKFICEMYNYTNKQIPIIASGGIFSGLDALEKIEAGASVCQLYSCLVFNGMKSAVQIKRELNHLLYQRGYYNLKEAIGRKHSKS
# [15] = P. aeruginosa biofilm formation inhibitors, primary screen, strain PAO1, LB-PBS medium, absorbance 600 nm (AID 1176); further: test concentration not given here; settings: P. aeruginosa PAO1 growth/biofilm, A600, 12 h; higher = more signal
# [16] = S. cerevisiae RM11-1a growth modifiers, primary screen, strain RM11-1a, OD600, basal, 24 h (AID 1177); settings: OD600, 24 h, higher = more signal, called active from +8 up or from −8 down;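 further: cultures grown under basal conditions with no added stressor; test concentration not given here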
# [17] = E. coli acrAB mutant growth effects, primary screen, E. coli filamentation inducers, strain DRC39, OD650, 24 h (AID 1178); settings: higher = more signal, called active from +8 up or from −8 down;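 further: growth measured as culture turbidity by optical density at 650 nm; test concentration not given here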
# [18] = E. coli acrAB mutant growth effects, primary screen, E. coli filamentation inducers, strain DRC39, OD650, 48 h (AID 1179);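 further: screen aims at cell division blockers that make cells filament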; settings: E. coli DRC39 delta-acrAB growth, higher = more signal, called active from +8 up or from −8 down
# [19] = RPMI8226 myeloma cell viability, profiling panel, resazurin fluorescence, basal, 24 h, PK04 Diversity Set (AID 1180); settings: higher = more signal;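 further: RPMI8826 multiple myeloma cell line at 5000 cells per well; test concentration not given here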
# [20] = target: E3 ubiquitin-protein ligase XIAP (Homo sapiens) (UniProt P98170); experiment: XIAP binders, primary screen, biophysical, small-molecule microarray, fluorescence 635 nm (AID 1181); settings: small-molecule microarray binding, higher = more signal;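 further: score merges 667 nm emission and signal to noise over triplicate slides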
# E3 ubiquitin-protein ligase XIAP (Homo sapiens), sequence (P98170 whole entry, looked up): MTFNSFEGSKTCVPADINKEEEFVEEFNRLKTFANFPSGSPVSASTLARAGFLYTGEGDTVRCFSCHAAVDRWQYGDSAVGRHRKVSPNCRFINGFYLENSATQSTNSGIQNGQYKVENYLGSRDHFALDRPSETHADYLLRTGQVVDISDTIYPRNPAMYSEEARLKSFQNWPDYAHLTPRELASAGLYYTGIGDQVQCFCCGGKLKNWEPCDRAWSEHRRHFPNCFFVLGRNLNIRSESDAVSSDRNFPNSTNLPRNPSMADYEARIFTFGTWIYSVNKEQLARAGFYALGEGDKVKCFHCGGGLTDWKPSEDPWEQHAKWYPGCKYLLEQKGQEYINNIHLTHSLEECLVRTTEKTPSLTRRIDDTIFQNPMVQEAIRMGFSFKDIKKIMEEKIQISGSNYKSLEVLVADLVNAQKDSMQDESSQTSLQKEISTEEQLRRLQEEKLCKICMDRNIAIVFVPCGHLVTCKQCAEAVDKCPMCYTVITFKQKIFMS
SMILES,z-score [1],z-score [2],z-score [3],z-score [4],z-score [5],z-score [6],z-score [7],z-score [8],z-score [9],z-score [10],z-score [11],z-score [12],z-score [13],composite z-score [14],z-score [15],z-score [16],z-score [17],z-score [18],z-score [19],composite z-score [20]
CCCC[C@@H](O)C1=C(COc2ccccc2)Cn2c(=O)n(-c3ccccc3)c(=O)n2[C@H]1CO,0.753,0.409,-0.0994,0.356,-1.02,-0.368,0.334 (inactive),0.42,0.277,-0.515 (inactive),-0.196,-4 (inactive),0.0088 (inactive),-1.05 (inactive),0.789 (inactive),-3.57 (inactive),1.36 (inactive),0.0244 (inactive),0.539,0.106
COCCOC(=O)N1C(=O)[C@@]2(c3cc(C#CC4(O)CCCCCC4)ccc31)[C@H](C(=O)N1CCc3cc(OC)c(OC)cc3C1)[C@H]1C(=O)O[C@H](c3ccccc3)[C@H](c3ccccc3)N1[C@@H]2c1ccccc1OCCO,0.863,1.59,0.898,-0.401,-1.47,0.782,1.29 (inactive),-0.477,-0.952,0.993 (inactive),0.032,1.96 (inactive),0.162 (inactive),0.666 (inactive),1.01 (inactive),2.98 (inactive),-0.0554 (inactive),0.585 (inactive),0.793,0.0297
CCOC(=O)C[C@H]1[C@H](OC(=O)Cc2ccc3c(c2)OCO3)[C@@H](NC(=O)c2ccccc2)c2cc(OCCCO)ccc2N1C(=O)c1ccc2ccccc2n1,1.86,1.08,1.8,-0.198,-0.243,1.12,0.607 (inactive),-0.156,-0.178,-1.38 (inactive),-0.287,-1.02 (inactive),0.426 (inactive),-1.03 (inactive),-0.0057 (inactive),-1.68 (inactive),0.907 (inactive),0.88 (inactive),0.121,-0.138
O=C(NCc1ccccc1)[C@]1(Cc2ccccc2)N=C(c2ccc(OCCCO)cc2)O[C@@H]1c1ccccc1,-2.44,0.709,-1.83,-2.57,-4.2,0.683,0.145 (inactive),-1.21,-1.24,0.0976 (inactive),0.455,1.41 (inactive),-1.91 (inactive),1.8 (inactive),1.19 (inactive),3.75 (inactive),0.653 (inactive),-0.642 (inactive),-1.79,0.0871
C=CCOC(=O)[C@@H]1[C@H]2C(=O)O[C@H](c3ccccc3)[C@H](c3ccccc3)N2[C@H](c2ccc(OCCOC(=O)[C@H]3C[C@H]4C(=O)N[C@@H](Cc5ccccc5)C(=O)N4[C@H]3c3cccc(OCCO)c3)cc2)[C@@]12C(=O)Nc1ccc(I)cc12,0.188,-0.282,0.921,-3.18,-0.493,0.244,0.473 (inactive),-0.903,-1.57,0.535 (inactive),-0.208,-0.215 (inactive),-1.94 (inactive),-3.73 (inactive),0.199 (inactive),2.13 (inactive),-0.847 (inactive),0.573 (inactive),-1.01,-0.128
O=C1c2ccccc2[C@](Cc2ccccc2I)(C(=O)NCC(F)(F)F)[C@H](c2ccc(CO)cc2)N1Cc1ccccc1,0.535,0.489,0.43,-0.441,-1.67,-0.0706,-0.0813 (inactive),-0.332,-0.645,1.1 (inactive),0.846,-0.895 (inactive),-0.277 (inactive),-0.537 (inactive),-0.0344 (inactive),0.0123 (inactive),0.496 (inactive),1.07 (inactive),0.675,-0.0962
CCCC=C(CCC)[C@@H](NS(=O)(=O)c1ccccc1)c1ccc(C(F)(F)F)cc1,-2.27,-0.287,-2.34,-2.55,-4.06,-3.56,-0.634 (inactive),-0.981,-2.47,-0.795 (inactive),-0.574,0.892 (inactive),-2.56 (inactive),-0.62 (inactive),-0.415 (inactive),1.07 (inactive),-0.28 (inactive),-0.428 (inactive),-3.59,0.0039
CC(C)(C)N1CC=CC23O[C@@H]4C=CCCOC(=O)C4[C@H]2C(=O)N(CCCO)[C@@H]3C1=O (stereo not given in full),0.28,1.75,0.15,-0.685,-0.783,-1.26,0.514 (inactive),0.846,-0.0658,-1.22 (inactive),-0.884,-0.434 (inactive),-1.12 (inactive),-3.53 (inactive),-0.193 (inactive),0.605 (inactive),-1.23 (inactive),-1.27 (inactive),-1.15,-0.263
O=C1C2C=CC(C(O)c3ccc(Br)cc3)N(Nc3ccccc3)C2C(=O)N1c1ccccc1 (stereo not given),-1.17,-1.45,-0.5,-1.27,0.134,-1.92,-0.711 (inactive),-0.163,-0.0898,-0.201 (inactive),-0.69,-3.48 (inactive),-1.95 (inactive),1.02 (inactive),1.22 (inactive),0.501 (inactive),-0.387 (inactive),-0.604 (inactive),-1.48,0.184
